Screening data: PubChem, National Center for Advancing Translational Sciences (NCATS)
TRPV1 agonist: activates the human vanilloid receptor TRPV1; hit rate 0.19% among 320,000; TRPV1-expressing cells, Fluo-8 calcium influx, agonist mode; AID 540275; Q8NER1; activation, % at 8.33 µM; in the data active = activation above about 80%; inconclusive = between about 30% and that limit
Target sequence (Q8NER1 whole entry, looked up): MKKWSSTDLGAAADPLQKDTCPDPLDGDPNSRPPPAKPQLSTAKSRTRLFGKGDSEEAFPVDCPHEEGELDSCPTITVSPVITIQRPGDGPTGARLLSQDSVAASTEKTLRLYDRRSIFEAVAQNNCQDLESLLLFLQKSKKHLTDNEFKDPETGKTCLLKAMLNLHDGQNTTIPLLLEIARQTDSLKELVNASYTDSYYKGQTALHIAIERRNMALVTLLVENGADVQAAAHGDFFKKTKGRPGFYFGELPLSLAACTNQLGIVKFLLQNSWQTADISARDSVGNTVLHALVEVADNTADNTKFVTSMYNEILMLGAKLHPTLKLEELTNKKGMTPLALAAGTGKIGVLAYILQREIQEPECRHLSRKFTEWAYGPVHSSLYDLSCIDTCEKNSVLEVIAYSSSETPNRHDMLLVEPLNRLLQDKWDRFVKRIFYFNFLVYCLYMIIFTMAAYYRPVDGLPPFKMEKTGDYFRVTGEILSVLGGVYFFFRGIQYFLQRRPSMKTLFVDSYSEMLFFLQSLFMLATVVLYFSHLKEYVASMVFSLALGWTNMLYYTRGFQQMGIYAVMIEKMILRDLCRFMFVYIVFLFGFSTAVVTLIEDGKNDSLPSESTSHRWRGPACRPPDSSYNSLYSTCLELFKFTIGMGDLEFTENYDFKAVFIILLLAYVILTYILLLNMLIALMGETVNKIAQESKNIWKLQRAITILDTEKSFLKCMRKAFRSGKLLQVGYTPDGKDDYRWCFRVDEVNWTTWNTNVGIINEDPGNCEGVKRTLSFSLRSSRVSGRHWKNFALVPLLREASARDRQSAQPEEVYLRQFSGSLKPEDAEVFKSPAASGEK
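Fluo-8 calcium influx in TRPV1-expressing cells, kinetic read (ex 480/em 520 nm). Compound added and read 3 min for agonist activity, followed by capsaicin at EC20 final and 2 min further read for enhancement.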
uPA generation: blocks generation of uPA at the cell surface; cell surface uPA generation assay, qHTS; Potency, µM (top dose mostly 38.3 µM), usual class: inhibitors; hit rate 0.31% among 330,000; AID 540303; active = well fitted inhibition curve with a large enough effect; inconclusive = small, poorly fitted or top-dose-only effect; inactive = no such curve, though single readings can be large or run the other way; tested in mouse RAW 264.7 cells; note: nearly all actives have a fitted effect of over 55% in size
RORgamma inh: inhibitors of mouse ROR gamma transcriptional activity | P51450 | hit rate 5.4% among 310,000 | AID 2551 | Potency, µM (top dose mostly 53.6 µM), most hits filed as inhibitors | Drosophila S2 Gal4-RORgamma UAS-luciferase reporter, 20 h; note: nearly all actives have a fitted effect of over 60% in size
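Compounds are pin-transferred onto Drosophila Schneider cells expressing a copper-inducible Gal4–ROR gamma transactivation domain fusion. After 1 hr, copper sulfate is added to 700 uM final; luciferase is read 20 hr later.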
TRPV1 PAM: human TRPV1 potentiation | potentiation, % at 8.33 µM | hit rate 0.02% among 320,000 | AID 540277 | TRPV1-expressing cells, Fluo-8 calcium influx, capsaicin EC20 potentiation; in the data active = potentiation above about 80%; inconclusive = between about 30% and that limit
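TRPV1-expressing cells were cultured overnight at 35.5C and loaded with Fluo-8 calcium dye for 40 to 90 min at room temperature. After a 10 s baseline, compound was added and calcium influx was read kinetically for 3 min (ex 480/em 520 nm).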
Gal4-VP16 FLuc: counter-screen for ROR gamma inhibitors: Gal4-VP16 reporter; Drosophila S2 Gal4-VP16 UAS-luciferase, luminescence, 20 h; hit rate 3.5% among 310,000; Potency, µM (top dose mostly 53.6 µM), usual class: inhibitors;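 note: Gal4-VP16 expression switched on by copper sulfate through the metallothionein promoter; nearly all actives have a fitted effect of over 50% in size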
A number is an active result; [ ] = dose if it differs, or a comment. A selection: hits, their analogues and other compounds. The true share with any hit is near 5.8%. Unless noted, calls come from the whole dose curve; as a rule, active = well fitted curve in the direction sought with a large enough effect; inconclusive = small, poorly fitted or top-dose-only effect, or another doubt; inactive = no such curve, though single readings can be large; an effect the other way counts as inactive or inconclusive.

What do the screens show for `CCN(CC)CCNC(=O)c1[nH]c2ccc(OCc3ccccc3)cc2c1C`?
TRPV1 agonist: inactive; uPA generation: inactive; RORgamma inh: 13µM; TRPV1 PAM: inactive; Gal4-VP16 FLuc: inactive

What do the screens show for `COc1ccc(Cc2nnc(NC(=O)Nc3ccccc3)s2)cc1OC`?
TRPV1 agonist: inactive; uPA generation: inactive; RORgamma inh: inactive; TRPV1 PAM: inconclusive; Gal4-VP16 FLuc: inactive

What do the screens show for `COc1ccccc1C(=O)NNC1=C(C(=O)C(F)(F)F)CCC1`?
TRPV1 agonist: inactive; uPA generation: inactive; RORgamma inh: 0.562µM; TRPV1 PAM: inactive; Gal4-VP16 FLuc: 5.01µM

How did Cc1ccc(Nc2nc(CSc3nnc(-c4cccnc4)n3-c3ccccc3C)cs2)cc1 do in these assays?
TRPV1 agonist: inconclusive; uPA generation: inactive; RORgamma inh: 5µM; TRPV1 PAM: inactive; Gal4-VP16 FLuc: inconclusive

What do the screens show for `Cc1ccccc1NC(=S)NC(=O)COc1ccccc1C`?
TRPV1 agonist: inactive; uPA generation: inactive; RORgamma inh: 12.6µM; TRPV1 PAM: inactive; Gal4-VP16 FLuc: inconclusive

How did Cc1ccc2oc(-c3cccc(NC(=S)NC(=O)/C=C/c4ccco4)c3)nc2c1 do in these assays?
TRPV1 agonist: inactive; uPA generation: inactive; RORgamma inh: 3.5µM; TRPV1 PAM: inactive; Gal4-VP16 FLuc: 10µM

How did COC(=O)Cc1c(C)c2ccc(OCC(=O)N3CCCC(C)C3)c(C)c2oc1=O (stereo unspecified) do in these assays?
TRPV1 agonist: inactive; uPA generation: inactive; RORgamma inh: inactive; TRPV1 PAM: inactive; Gal4-VP16 FLuc: inactive

How did CC(C)=NOC[C@@H](O)[C@@H]1O[C@@H]2OC(C)(C)O[C@@H]2[C@H]1O do in these assays?
RORgamma inh: inactive[10 µM]; Gal4-VP16 FLuc: inactive[10 µM]

What do the screens show for `O=C(NNc1nc(N2CCOCC2)nc(N2CCOCC2)n1)c1ccccc1`?
uPA generation: inactive

Results for COc1ccc(CNC(=O)N2CCc3ccccc3C2)cc1Cl ?
TRPV1 agonist: inconclusive; uPA generation: inactive; RORgamma inh: inactive; TRPV1 PAM: inactive; Gal4-VP16 FLuc: inactive

Results for COc1cc(NC(=S)NCc2cccnc2)cc(OC)c1 ?
TRPV1 agonist: inconclusive; uPA generation: inactive; RORgamma inh: inconclusive; TRPV1 PAM: inactive; Gal4-VP16 FLuc: inactive

How did CCOC(=O)c1c(-c2ccc(C)o2)csc1NC(=S)NC(=O)N(C)C do in these assays?
TRPV1 agonist: inactive; RORgamma inh: 0.79µM; TRPV1 PAM: inactive; Gal4-VP16 FLuc: 2.2µM

Results for Nc1[nH]n2c(=O)c3c(nc2c1N=Nc1ccc(Cl)cc1)CCCC3 ?
TRPV1 agonist: inactive; uPA generation: inactive; RORgamma inh: inactive; TRPV1 PAM: inactive; Gal4-VP16 FLuc: inactive

What do the screens show for `O=C(N/N=C/c1ccco1)c1ccncc1`?
TRPV1 agonist: inactive; RORgamma inh: inconclusive; TRPV1 PAM: inactive; Gal4-VP16 FLuc: inconclusive

What do the screens show for `O=C(Nc1cccn(Cc2c(F)cccc2Cl)c1=O)NC1CCCCC1`?
TRPV1 agonist: inactive; uPA generation: 11.2µM; RORgamma inh: inconclusive; TRPV1 PAM: inactive; Gal4-VP16 FLuc: inactive

How did C=CCn1c(SCC(=O)NNC(=O)Nc2ccc(C)cc2)nnc1-c1ccccc1 do in these assays?
TRPV1 agonist: inactive; uPA generation: inactive; RORgamma inh: inactive; TRPV1 PAM: inactive; Gal4-VP16 FLuc: inactive

Results for CC(/C=C/c1ccc2c(c1)OCO2)=N/NC(=O)c1ccncc1 ?
TRPV1 agonist: inactive; uPA generation: inconclusive; RORgamma inh: 5.6µM; TRPV1 PAM: inactive; Gal4-VP16 FLuc: 18µM

Results for COc1ccc(C(=O)Nn2c(SCC(=O)c3ccc(Cl)cc3)nc3ccccc3c2=O)cc1 ?
TRPV1 agonist: inactive; RORgamma inh: 11µM; TRPV1 PAM: inactive; Gal4-VP16 FLuc: inconclusive

What do the screens show for `CN(C)S(=O)(=O)c1ccc(Cl)c(C(=O)NCCNC(=O)c2cc(S(=O)(=O)N(C)C)ccc2Cl)c1`?
TRPV1 agonist: inactive; uPA generation: inactive; RORgamma inh: inactive; TRPV1 PAM: inactive; Gal4-VP16 FLuc: inactive

Results for COc1cc(/C=N/O)ccc1OCc1ccc(Cl)cc1 ?
TRPV1 agonist: inactive; RORgamma inh: 1.1µM; TRPV1 PAM: inactive; Gal4-VP16 FLuc: inconclusive

Results for S=C(Nc1ccccc1)Nc1nccs1 ?
TRPV1 agonist: inconclusive; uPA generation: inactive; RORgamma inh: inactive; TRPV1 PAM: inactive; Gal4-VP16 FLuc: inactive

How did c1ccc(CN=C2NN=C(c3ccccc3)CS2)cc1 do in these assays?
TRPV1 agonist: inactive; uPA generation: inactive; RORgamma inh: inconclusive; TRPV1 PAM: inactive; Gal4-VP16 FLuc: inactive

What do the screens show for `Cc1cccc(-c2ccc(-c3cc(=O)oc4cc(C)cc(C)c34)cc2)c1`?
RORgamma inh: inactive; Gal4-VP16 FLuc: inactive

Results for Cc1ccc(C(=O)N(Cc2nc3ccccc3c(=O)[nH]2)C2CCCC2)cc1 ?
TRPV1 agonist: inactive; uPA generation: inactive; RORgamma inh: inactive; TRPV1 PAM: inactive; Gal4-VP16 FLuc: 7.1µM

How did CCOc1ccc(Nc2c3c(nc4ncnn24)CC(C)CC3)cc1 (stereo unspecified) do in these assays?
TRPV1 agonist: inactive; uPA generation: inactive; RORgamma inh: inactive; TRPV1 PAM: inactive; Gal4-VP16 FLuc: inactive

What do the screens show for `O=C(N1CCOCC1)N1CCN(c2ccccc2F)CC1`?
TRPV1 agonist: 83; uPA generation: inconclusive; RORgamma inh: inactive; TRPV1 PAM: inactive; Gal4-VP16 FLuc: inactive

Results for CCCCCCCOc1ccc(C2CC(=O)N(C)C2=O)cc1 (stereo unspecified) ?
TRPV1 agonist: inactive; uPA generation: inactive; RORgamma inh: inactive; TRPV1 PAM: inactive; Gal4-VP16 FLuc: inactive

What do the screens show for `Cc1cccc(NC(=O)c2ccc3nc(N4CCOCC4)sc3c2)c1C`?
TRPV1 agonist: inactive; uPA generation: inactive; RORgamma inh: inactive; TRPV1 PAM: inactive; Gal4-VP16 FLuc: inconclusive

What do the screens show for `O=C(Nc1nc(-c2ccccn2)cs1)c1cc(S(=O)(=O)N2CCOCC2)ccc1F`?
TRPV1 agonist: inactive; uPA generation: 10µM; TRPV1 PAM: inactive

What do the screens show for `O=C(c1ccc(Cl)c(S(=O)(=O)N2CCOCC2)c1)N(Cc1ccco1)Cc1cccs1`?
TRPV1 agonist: inactive; uPA generation: 1.1µM; TRPV1 PAM: inactive

How did O=C(c1ccc2c(=O)n(C3CCCC3)c(=S)[nH]c2c1)N1CCN(C2CCCCC2)CC1 do in these assays?
TRPV1 agonist: inactive; uPA generation: inactive; RORgamma inh: inactive; TRPV1 PAM: inactive; Gal4-VP16 FLuc: inactive

How did CC(C)CCNC(=S)NC1CCCC1 do in these assays?
uPA generation: inactive; RORgamma inh: 2.8µM; Gal4-VP16 FLuc: inconclusive

What do the screens show for `COCCn1c(=O)c(-c2cn(C)c3ccccc23)nc2cnc(N3CCNCC3)nc21`?
RORgamma inh: inactive; Gal4-VP16 FLuc: inactive

How did CCCCNC(=O)CCCCCn1c(=O)[nH]c2cc(C(=O)OC)ccc2c1=O do in these assays?
TRPV1 agonist: inactive; uPA generation: inactive; RORgamma inh: inactive; TRPV1 PAM: inactive; Gal4-VP16 FLuc: inactive

How did O=C(CNCc1ccccn1)Nc1ccc([N+](=O)[O-])cc1C(=O)Nc1ccccc1F do in these assays?
TRPV1 agonist: inactive; uPA generation: inactive; RORgamma inh: 20µM; TRPV1 PAM: inactive; Gal4-VP16 FLuc: inactive

What do the screens show for `COCC(=O)Nc1nc(-c2ccc(-c3ccccc3)cc2)cs1`?
TRPV1 agonist: inactive; uPA generation: inactive; RORgamma inh: inactive; TRPV1 PAM: inconclusive; Gal4-VP16 FLuc: inactive
